Compound activity from PubChem BioAssay.
LDHA block: blocks human lactate dehydrogenase A | P00338 | purified LDHA, NADH/diaphorase-resazurin fluorescence; hits give low values | activity change, % (values are at about 110 or 230 µM) | actives 0.15% (n = 480,000) | AID 1347041; in the data active = activity change below about -30%; inconclusive = mostly about -25% to -30%;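 also: plate controls were DMSO wells for no effect and wells without enzyme for full effect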
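Resorufin fluorescence (ex540/em590), read at 0 and 20 min after diaphorase/resazurin addition, reports the NADH left after a 5 min room-temperature reaction of 2 nM human LDH5 with 0.06 mM NADH and 0.2 mM pyruvate.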
KCNH2 WT inh: KCNH2 (human, wildtype) channel inhibition; actives 0.37% (n = 340,000); U2OS, BacMam KCNH2, thallium flux FluxOr; hits give low values; activity change, % at 1.84 µM;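 active = maximum activity change below -70%; inconclusive = maximum activity change between -70% and -50%; inactive = maximum activity change above -50%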; also: % is scaled to controls: 0 for no effect and ±100 for the full control effect
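U2OS cells transduced with wild-type KCNH2 virus are loaded with FluxOr dye for 45 min, and thallium flux is measured in kinetic reads before and after stimulation buffer. Rate constants are normalized to DMSO controls.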
KCNH2 3.1 block: KCNH2 3.1 (human) potassium channel inhibition. activity change, % (tested at about 1.8 µM). actives 0.95% (n = 340,000). U2OS KCNH2 3.1, thallium flux FluxOr; hits give low values. AID 720553;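 active = maximum activity change below -70%; inconclusive = maximum activity change from -70% to -50%; inactive = maximum activity change above -50%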;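 also: thallium influx rate constant from kinetic fluorescence after stimulation buffer; % is scaled to controls: 0 for no effect and ±100 for the full control effect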
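Channel expression came from 3.1 mutant virus (1.77 x 10^8 /mL) applied to suspended U2OS cells for 4 h. Flux was tracked with FluxOr dye plus Red40 quencher, and kinetic rate constants normalized to controls.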
BCR signal inh: blocks chronic active B-cell receptor signaling | actives 0.05% (n = 340,000) | ABC-DLBCL IkBa-CBG/CBR reporter, luminescence ratio, 4 h | AID 493014 | Potency, µM (series often up to 46.1 µM), for inactives: at the highest dose activity change, negative = inhibition, usual class: inhibitors; active = well fitted inhibition curve with a large enough effect in the signal ratio, with a control signal flat, not every such curve was filed as active; inconclusive = small, poorly fitted or top-dose-only effect, or effect the other way, or a change in a side signal; the % refers to the signal ratio;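 also: potency is read from the fitted curve at half-maximal effect; plate controls were basal doxycycline-induced cells for no effect and cells given 10 µM MG132 for full effect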
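Cell line TMD8 (human ABC DLBCL), stably expressing tet-inducible CBG68-IkBa fusion and CBR; IMDM/0.5% FBS; cpd up to 46 uM; dox induction, 4 h, 37C/5% CO2; dual luminescence; green/red ratio; MG132 control.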
ClpP mod: qHTS Assay for Activators of ClpP; AID 651965, 2013; actives 1.9% (n = 340,000); Potency, µM (highest dose often 57.5 µM), inactives show at the highest dose activity change, negative = active; ATP-dependent Clp protease proteolytic subunit (Bacillus subtilis (strain 168)), P80244; purified B. subtilis ClpP, FRET peptide cleavage, 20 min; active = well fitted falling curve with a large enough effect; inconclusive = small, poorly fitted or top-dose-only effect; inactive = no such curve, though single readings can be large or run the other way; also: potency is read from the fitted curve at half-maximal effect; the source files actives as falling curves though it sought activators and does not explain the sign; nearly all actives have a fitted effect of over 65% in size
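Buffer: 100 mM Tris/HCl pH8, 100 mM KCl, 0.05% low protease BSA, 2.5% glycerol, 0.01% Tween-20. ClpP 10 microg/mL final; 20 min RT; delta FRET normalized to ADEP and DMSO controls.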
12-LOX inh: ALOX12 (human) lipoxygenase inhibition | actives 1.1% (n = 580,000) | Potency, µM (doses to about 108 µM), inactives show at the top dose activity change, negative = inhibition, actives largely listed as inhibitors | purified 12hLO, xylenol orange hydroperoxide absorbance; active = well fitted inhibition curve with a large enough effect; inconclusive = small, poorly fitted or top-dose-only effect, or another doubt; inactive = no such curve, though single readings can be large or run the other way; also: potency is read from the fitted curve at half-maximal effect; % is scaled to controls: 0 for no effect and ±100 for the full control effect
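Purified human 12hLO at 150 nM in 25 mM Hepes, 0.01% Triton X-100, pH 7.0, preincubated 15 min at room temperature with compound. Reaction started with 40 uM arachidonic acid, 30 min at room temperature. Hydroperoxide measured by Fe-xylenol orange, 573/405 nm absorbance ratio.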
Active calls of the source: *; ? = inconclusive; . = no result given; ! = not active in a repeat; [ ] = dose if it differs, or a comment. Most compounds without a hit are left out; they make up all but 3% or so of the library.

SMILES	LDHA block	KCNH2 WT inh	KCNH2 3.1 block	BCR signal inh	ClpP mod	12-LOX inh
N#CCCn1cc(C(=O)Nc2ccc([N+](=O)[O-])cc2)c(-c2ccc3c(c2)OCCO3)n1	-7	4	-37	?	-9%	8%
N#CC(C#N)=Cc1cccnc1	-4	10	6	-4%	-4%	-1%
Cn1cc(C(=O)N2CCC3(CC2)OCCO3)c2c3ccccc3n(C)c2c1=O	6	1	-1	4%	14µM*	8%
CC(OC(=O)c1cn(C)c2ccccc12)C(=O)NC(N)=O (stereo not given)	-5	.	.	.	.	25%
Cc1cc(OS(C)(=O)=O)c2c3c(c(=O)oc2c1)CCCC3	16	.	.	.	.	?
CN(C)c1ccc([N+](=O)[O-])c2cnccc12	7	.	.	.	.	-5%
O=C(CN1CCCCC1)c1ccc(-c2ccccc2)cc1	0	.	.	.	.	-25%
Cc1ccc(Cn2nnnc2CN2CCC(n3nnc4cc(C(F)(F)F)ccc43)CC2)cc1	-8	?	-93*	?	-1%	55%
N#CC1=C(N)Oc2nc(SCc3ccccc3Cl)nc(N)c2C1c1ccc(F)cc1 (stereo not given)	8	.	.	.	.	?
C[N+]1(CC(COCc2ccccc2)OC(=O)Cc2ccccc2)CCOCC1 (stereo not given)	?	2	-8	3%	-19%	40µM*
Cc1ccc2cc3c(ccc4ccccc43)c3c2c1CC3	.	.	.	.	.	5%
Cc1ccc(N2C(=O)NC(=O)/C(=C\c3cc(C)n(-c4sc5c(c4C#N)CCCC5)c3C)C2=O)cc1	-5	25	.	?	.	35µM*
COc1ccc2c(c1)CC1(CN2C)C(=O)NC(=O)N(CCc2ccccc2)C1=O (stereo not given)	25	1	-95*	-24%	-1%	40µM*
Cc1cc(C)n(-c2ccc(NN=C(C#N)C#N)cc2)n1	-17	11	4	?	3%	?
COc1ccc(CNC[C@H]2C[C@@H]3CCN2C[C@@H]3c2cc(-c3cccs3)nn2C)cc1	.	.	.	.	.	71%[176 µM]
COC1=CC=C2[C@H]3Cc4ccc(OC)c5c4[C@@]2(CCN3C)[C@H]1O5	14	16	15	-3%	-24%	59%
O=C1NC(=O)N(c2ccccc2F)C(=O)/C1=C/c1ccc(Sc2nc3ccccc3[nH]2)o1	-6	-20	5	?	-1%	32µM*
CCC(CC)c1cc([C@H]2CN3CC[C@H]2C[C@@H]3COC(=O)Nc2ccc(C(C)(C)C)cc2)nc(-c2ccncc2)n1	.	.	.	.	.	50µM*
CCCNC(=O)c1c(N)n(CC2CCCO2)c2nc3ccccc3nc12 (stereo not given)	11	9	3	?	18µM*	7%
COc1ccc2c(c1)C1(CCN(C(=O)NC3CCCCC3)C1)C(=O)N2 (stereo not given)	.	.	.	.	.	28%
COP(=S)(OC)Oc1ccc(S(=O)(=O)N(C)C)cc1	.	.	.	.	.	11µM*!
COc1cc(-c2nc3ccc4ccccc4c3c3c2CCC3)cc(OC)c1OC	0	6	2	?	25µM*	?
CS(=O)(=O)c1ccc(C2=C(CNC(=O)c3ccncc3)[C@H]3CC[C@@H](C2)N3Cc2ccccc2)cc1	-4	?	-91*	.	-3%	5%
COc1cc(CN2CCN(C(=O)COc3ccccc3)CC2)cc(OC)c1O	24	.	.	.	.	?
Cc1ccc(N2C(=O)CS(=O)C(c3ccccc3)C2=O)cc1C (stereo not given)	6	3	3	?	.	22µM*
FC(F)(F)c1ccc2c(c1)nnn2C1CCN(Cc2nnnn2Cc2ccccc2)CC1	6	-28	-76*	?	1%	6%
CNC(=O)c1ccc(NC(=O)COC(=O)c2cn(C)c3ccccc23)cc1	7	.	.	.	.	?
CCCCCn1c(N)c(C(=O)NCc2cccs2)c2nc3ccccc3nc21	8	2	-19	13%	28µM*	-5%
